The target in test [1] is Rap guanine nucleotide exchange factor 3 (Homo sapiens) (UniProt O95398). The test is described as follows: Confirmatory qHTS for antagonist of cAMP-regulated guanine nucleotide exchange factor 3 (EPAC1) (AID 1645880). Note: nearly all actives have a fitted effect of over 55% in size. Note: potency is the fitted concentration of half-maximal effect. The method in brief:
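Nucleotide exchange uses 100 nM EPAC1, 250 nM RAP1B-BODIPY-GDP and 50 uM GDP, with compounds in a concentration-titration series. After 5 min at room temperature, fluorescence (480 nm ex/540 nm em) is read every 5 min for 30 min. Data are normalized to control ATA and DMSO.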

Test [2] has the same target. In words: Confirmatory qHTS for agonist of cAMP-regulated guanine nucleotide exchange factor 3 (EPAC1) (AID 1645881).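 For activation: EPAC1 catalysed release of BODIPY-GDP from Rap1B seen as fluorescence loss; 100% = effect of cAMP agonist control.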 Note: nearly all actives have a fitted effect of over 75% in size. Note: potency is the fitted concentration of half-maximal effect.
In test [3] the target is Rap guanine nucleotide exchange factor 4 (Homo sapiens) (UniProt Q8WZA2). The test is described as follows: Confirmatory qHTS for agonist of cAMP-regulated guanine nucleotide exchange factor 4 (EPAC2) (AID 1645884). For activation: % is set by controls: 0 for no effect and ±100 for the full control effect.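 Note: nucleotide exchange releases bodipy-GDP from Rap1 and this lowers its fluorescence; nearly all actives have a fitted effect of over 65% in size.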 Note: potency is the fitted concentration of half-maximal effect.
For test [4] the target is unchanged. The test is described as follows: Confirmatory qHTS for antagonist of cAMP-regulated guanine nucleotide exchange factor 4 (EPAC2) (AID 1645885). For activity change, negative = inhibition: % is set by controls: 0 for no effect and ±100 for the full control effect. Note: nearly all actives have a fitted effect of over 25% in size. Note: potency is the fitted concentration of half-maximal effect.
The target of test [5] is Rap guanine nucleotide exchange factor 3 (Homo sapiens) (UniProt O95398). In words: Counterscreen qHTS for antagonist of cAMP-regulated guanine nucleotide exchange factor 3 (EPAC1) (AID 1645888).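 Note: fluorescence loss as bound BODIPY-GDP is released from Rap1B; % of control where 0% means no effect.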 The essentials:
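Rap1B–BODIPY-GDP (250 nM) with 50 uM GDP; compounds pin-transferred to 9.74 nM–152 uM final (activator) or from 7.32 nM upwards (inhibitor). Fluorescence Ex/Em 480/540 nm read at 5 and 30 min, then after adding cAMP or buffer, at room temperature.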
In general terms: Counterscreens check selectivity or assay interference.

Results filed as inconclusive are left out. A number with no mark means an inactive call. Activity calls are given as the source filed them. Calls come from the whole dose curve; as a rule, active = well fitted curve in the direction sought with a large enough effect; inconclusive = small, poorly fitted or top-dose-only effect, or another doubt; inactive = no such curve, though single readings can be large; an effect the other way counts as inactive or inconclusive.

Rap guanine nucleotide exchange factor 3 (Homo sapiens), sequence (O95398 whole entry, looked up): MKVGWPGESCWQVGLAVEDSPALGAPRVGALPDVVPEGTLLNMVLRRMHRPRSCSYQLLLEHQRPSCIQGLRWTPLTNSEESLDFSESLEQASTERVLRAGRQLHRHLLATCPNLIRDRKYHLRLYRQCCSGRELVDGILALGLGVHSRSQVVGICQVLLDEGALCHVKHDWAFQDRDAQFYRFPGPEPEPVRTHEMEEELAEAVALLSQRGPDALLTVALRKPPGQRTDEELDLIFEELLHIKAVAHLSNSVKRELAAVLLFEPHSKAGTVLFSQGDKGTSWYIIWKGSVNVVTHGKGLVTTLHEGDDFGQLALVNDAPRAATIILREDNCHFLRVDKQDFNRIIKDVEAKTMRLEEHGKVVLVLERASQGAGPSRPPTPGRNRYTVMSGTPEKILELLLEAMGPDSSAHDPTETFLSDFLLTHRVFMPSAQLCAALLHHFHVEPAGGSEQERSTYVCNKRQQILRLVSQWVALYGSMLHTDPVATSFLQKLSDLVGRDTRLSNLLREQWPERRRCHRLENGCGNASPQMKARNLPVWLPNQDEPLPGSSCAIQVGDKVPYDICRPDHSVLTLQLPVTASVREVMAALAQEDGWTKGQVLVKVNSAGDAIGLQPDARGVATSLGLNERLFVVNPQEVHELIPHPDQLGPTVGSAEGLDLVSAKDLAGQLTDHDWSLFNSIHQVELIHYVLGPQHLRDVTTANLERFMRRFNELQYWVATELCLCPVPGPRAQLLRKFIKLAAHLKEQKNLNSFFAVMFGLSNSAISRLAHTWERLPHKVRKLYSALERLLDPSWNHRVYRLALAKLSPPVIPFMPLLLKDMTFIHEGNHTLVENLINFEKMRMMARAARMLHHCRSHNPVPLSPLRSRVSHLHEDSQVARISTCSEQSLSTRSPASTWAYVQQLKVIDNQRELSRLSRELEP
Rap guanine nucleotide exchange factor 4 (Homo sapiens), sequence (Q8WZA2 whole entry, looked up): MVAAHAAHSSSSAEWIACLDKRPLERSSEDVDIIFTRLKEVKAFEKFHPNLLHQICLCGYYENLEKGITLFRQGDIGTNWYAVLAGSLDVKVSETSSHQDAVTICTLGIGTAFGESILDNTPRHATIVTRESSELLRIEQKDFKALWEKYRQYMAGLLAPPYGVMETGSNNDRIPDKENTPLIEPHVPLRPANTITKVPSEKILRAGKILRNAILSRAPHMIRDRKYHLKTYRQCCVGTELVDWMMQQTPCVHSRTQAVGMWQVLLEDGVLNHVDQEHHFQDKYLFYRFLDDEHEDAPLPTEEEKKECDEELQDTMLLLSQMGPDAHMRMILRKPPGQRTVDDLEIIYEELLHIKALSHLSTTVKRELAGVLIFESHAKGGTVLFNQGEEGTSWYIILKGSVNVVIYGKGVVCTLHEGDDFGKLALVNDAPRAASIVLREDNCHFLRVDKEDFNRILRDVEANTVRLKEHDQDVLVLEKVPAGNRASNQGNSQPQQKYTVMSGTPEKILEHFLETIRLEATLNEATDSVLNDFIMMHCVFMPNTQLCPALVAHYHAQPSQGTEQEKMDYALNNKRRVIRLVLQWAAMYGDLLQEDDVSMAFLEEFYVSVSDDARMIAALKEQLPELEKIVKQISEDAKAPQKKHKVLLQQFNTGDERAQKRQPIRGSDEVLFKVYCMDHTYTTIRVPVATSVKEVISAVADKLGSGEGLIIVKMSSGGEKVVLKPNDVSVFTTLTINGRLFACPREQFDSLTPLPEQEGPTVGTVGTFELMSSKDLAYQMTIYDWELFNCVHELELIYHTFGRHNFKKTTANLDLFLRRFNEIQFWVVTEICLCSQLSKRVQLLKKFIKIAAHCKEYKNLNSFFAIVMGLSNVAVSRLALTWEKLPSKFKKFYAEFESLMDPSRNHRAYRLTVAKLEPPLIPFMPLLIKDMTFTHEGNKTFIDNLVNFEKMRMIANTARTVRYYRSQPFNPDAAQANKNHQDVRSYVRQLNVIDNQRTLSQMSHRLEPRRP

Turning to `Cc1cc(C)cc(C(O)c2ncc(-c3ccccc3Cl)[nH]2)c1` (stereo not given), the Potency entry in test [1], in test [2] and in test [4] was “inactive” each time. Further, the activation in test [3] is 2.23% [at 17.1 µM, percent relative to cAMP agonist control]. For the same compound, the activity change, negative = inhibition in test [5] was -7.63% [at 30.8 µM].

In the case of `O=c1cc(CSc2ccccc2)nc(-c2ccncc2)[nH]1`, the Potency result in test [1], in test [2], in test [3], in test [4] and in test [5] was “inactive” each time.

Turning to `O=C1NN(c2ccccc2)C(=O)/C1=C\c1ccc(-c2cc([N+](=O)[O-])ccc2O)o1`, the values for the Potency in test [1] and in test [4] were 37.9 µM (active) and 60.1 µM (active), respectively. Also, the Potency entry in test [2], in test [3] and in test [5] was “inactive” throughout.

With `Cc1ccc(C2CC(=O)Oc3cc(C)cc(C)c32)cc1` (stereo not given), the Potency entry in test [1], in test [2], in test [3], in test [4] and in test [5] was “inactive” each time.

With `C=CCOc1ccc(C=NNc2ccc(S(=O)(=O)Nc3ccccc3C(=O)O)cc2[N+](=O)[O-])cc1OC`, the Potency in test [1] was 7.57 µM (active). For the same compound, the Potency result in test [2], in test [3], in test [4] and in test [5] was “inactive” each time.

Take `CCCCCn1c(C)c2c(OCC)cccc(=O)c2c1C`: the Potency entry in test [1], in test [2] and in test [4] was “inactive” throughout. In addition, the activation in test [3] was 7.02% [at 17.1 µM, percent relative to cAMP agonist control]. Also, in test [5], the activity change, negative = inhibition is 23.1% [at 30.8 µM].

`Cc1ccc(-n2c(SCC(=O)N/N=C/c3ccccc3C(=O)O)nnc2-c2ccc(Cl)cc2)cc1`: the Potency result in test [1], in test [2], in test [3], in test [4] and in test [5] was “inactive” throughout.

With `CN(C)CC/C=C1/c2ccccc2Sc2c(O)cc(Cl)cc21`, the Potency result in test [1], in test [2], in test [3], in test [4] and in test [5] was “inactive” in each case.

In the case of `O=C1NC(=Nc2ccccc2)S/C1=C\C=C\c1ccco1`, in test [1], the Potency was 16.9 µM (active). The Potency entry in test [2], in test [3], in test [4] and in test [5] was “inactive” in each case.

Regarding `NC(=O)c1cc2ccc(O)cc2oc1=NCc1ccccc1`, the Potency result in test [1], in test [4] and in test [5] was “inactive” each time. Besides, the Potency in test [2] and in test [3] was 112 µM (active) in each case.

Take `C[C@H]1CN([C@@H](C)CO)C(=O)c2cccc(NS(=O)(=O)c3ccc(Cl)cc3)c2O[C@@H]1CN(C)CC1CCCCC1`: the Potency entry in test [1], in test [2] and in test [4] was “inactive” throughout. Also, the activation in test [3] was 0% [at 17.1 µM, percent relative to cAMP agonist control]. The activity change, negative = inhibition in test [5] is 0.127% [at 30.8 µM].

On to `COc1cc2c(cc1OC)C(c1ccccc1)N(C(=O)c1ccco1)CC2` (stereo not given), for which the Potency result in test [1], in test [2], in test [3], in test [4] and in test [5] was “inactive” in each case.

Regarding `CCOC(=O)N1CCN(c2ccc(S(=O)(=O)N(Cc3ccccc3)Cc3ccccc3)cn2)CC1`, the Potency result in test [1], in test [2], in test [3], in test [4] and in test [5] was “inactive” each time.

As for `CCOC(=O)c1ccc(N2C(=O)c3n[nH]c(-c4ccco4)c3C2c2ccccc2OC)cc1` (stereo not given), in test [1], the Potency was 75.7 µM (active). Besides, the Potency result in test [2], in test [3], in test [4] and in test [5] was “inactive” each time.

Consider `CC[C@@]1(c2ccccc2OC)ON(c2ccccc2C(F)(F)F)C1=O`, for which the Potency entry in test [1], in test [2], in test [3], in test [4] and in test [5] was “inactive” throughout.

With `COc1ccc(N2CCN(C(c3ccccc3F)c3sc4nc(-c5ccco5)nn4c3O)CC2)cc1` (stereo not given), the Potency result in test [1], in test [2], in test [3], in test [4] and in test [5] was “inactive” throughout.

On to `NC(=O)COC(=O)c1ccc(Cl)c(S(=O)(=O)N(Cc2ccccc2)c2ccc(Cl)cc2)c1`, for which the Potency result in test [1], in test [2] and in test [4] was “inactive” in each case. In test [3], the activation was 4.76% [at 17.1 µM, percent relative to cAMP agonist control]. The activity change, negative = inhibition in test [5] is -4.28% [at 30.8 µM].

`COc1ccc(OC)c(NC(=O)CN(C)CCOc2ccc(Br)cc2)c1`: the Potency entry in test [1], in test [2], in test [3], in test [4] and in test [5] was “inactive” throughout.

On to `COC1=NC(=C(c2ccccc2)c2ccccc2)OC1=O`, for which the figures for the Potency in test [1] and in test [4] were 19 µM (active) and 47.8 µM (active), respectively. For the same compound, the Potency result in test [2], in test [3] and in test [5] was “inactive” in each case.

With `CC(=O)N1c2ccc(S(=O)(=O)NCCc3ccccc3)cc2CC1C` (stereo not given), the Potency result in test [1], in test [2], in test [3], in test [4] and in test [5] was “inactive” in each case.

Take `CC(C)OC1(c2ccccc2)OC(=O)c2ccccc21` (stereo not given): the Potency result in test [1], in test [2], in test [3], in test [4] and in test [5] was “inactive” throughout.

Take `COC(=O)CNc1cc(S(=O)(=O)N2CCCCC2)ccc1Oc1cccc(C)c1`: the Potency result in test [1], in test [2], in test [3], in test [4] and in test [5] was “inactive” throughout.

As to `Cc1ccc(C2=N/C(=C\c3c(C)nn(-c4ccccc4)c3N3CCCC3)C(=O)O2)cc1`, the Potency entry in test [1], in test [2], in test [3] and in test [5] was “inactive” throughout. Besides, in test [4], the Potency is 15.1 µM (active).

For `CC(=O)C1=C(C)OC2(O)c3ccccc3C(=O)C12O` (stereo not given), the Potency entry in test [1], in test [2] and in test [4] was “inactive” throughout. For the same compound, the activation in test [3] is 4.3% [at 17.1 µM, percent relative to cAMP agonist control]. Moreover, the activity change, negative = inhibition in test [5] was -10.4% [at 30.8 µM].

The values are drawn from PubChem BioAssay (NCATS).
